EPAC1 antag – blocks human EPAC1 exchange factor. AID 720709. Potency, µM (highest dose often 115 µM), most hits filed as inhibitors. O95398. 0.14% of 360,000 active. EPAC1 GEF assay, Rap1b-BODIPY-GDP exchange fluorescence; also: nearly all actives have a fitted effect of over 50% in size
Target sequence (O95398 whole entry, looked up): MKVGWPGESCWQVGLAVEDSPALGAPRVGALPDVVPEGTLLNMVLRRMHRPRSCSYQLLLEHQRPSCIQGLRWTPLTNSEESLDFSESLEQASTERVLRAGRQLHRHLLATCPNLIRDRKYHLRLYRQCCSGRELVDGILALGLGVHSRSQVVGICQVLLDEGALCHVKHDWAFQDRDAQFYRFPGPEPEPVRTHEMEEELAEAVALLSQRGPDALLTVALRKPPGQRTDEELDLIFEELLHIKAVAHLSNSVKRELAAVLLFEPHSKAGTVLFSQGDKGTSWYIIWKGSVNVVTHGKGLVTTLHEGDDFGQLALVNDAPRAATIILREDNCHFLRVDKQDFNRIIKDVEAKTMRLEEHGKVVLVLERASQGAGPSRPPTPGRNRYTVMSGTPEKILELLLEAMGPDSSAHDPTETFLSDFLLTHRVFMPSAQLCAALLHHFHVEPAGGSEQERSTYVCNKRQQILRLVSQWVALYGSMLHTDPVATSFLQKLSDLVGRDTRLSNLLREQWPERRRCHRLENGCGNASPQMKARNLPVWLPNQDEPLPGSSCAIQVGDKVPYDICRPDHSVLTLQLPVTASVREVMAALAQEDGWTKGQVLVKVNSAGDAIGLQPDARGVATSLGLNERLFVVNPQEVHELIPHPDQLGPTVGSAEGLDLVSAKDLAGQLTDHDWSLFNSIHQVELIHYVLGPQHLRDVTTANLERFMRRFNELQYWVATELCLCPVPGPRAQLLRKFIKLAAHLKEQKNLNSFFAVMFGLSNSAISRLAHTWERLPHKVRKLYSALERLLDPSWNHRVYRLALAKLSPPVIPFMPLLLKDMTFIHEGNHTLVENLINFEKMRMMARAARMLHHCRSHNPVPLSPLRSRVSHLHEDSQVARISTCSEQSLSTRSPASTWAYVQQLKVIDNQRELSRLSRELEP
USP1 inh – USP1/UAF1 (human) deubiquitinase inhibition | O94782 | recombinant USP1/UAF1, Ub-Rhodamine cleavage fluorescence | Potency, µM (top dose mostly 57.1 µM), usual class: inhibitors | 0.23% of 390,000 active | AID 743255; also: nearly all actives have a fitted effect of over 60% in size
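USP1/UAF1 complex (1 nM) preincubated 15 min at room temperature with compound, then Ub-Rho substrate (150 nM final) added. Kinetic fluorescence at 480/540 nm over 6 reads at 60 s intervals; 50 mM HEPES pH 7.8, 0.5 mM EDTA, 0.1 mg/ml BSA, 1 mM TCEP, 0.01% Tween-20.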
EPAC2 antag – blocks human EPAC2 exchange factor; Q8WZA2; EPAC2 GEF exchange of Rap1B-BODIPY-GDP, fluorescence; Potency, µM (top dose mostly 114 µM), usual class: inhibitors; 0.18% of 360,000 active; also: nearly all actives have a fitted effect of over 45% in size
EPAC1 agonist – activates human EPAC1 exchange factor; O95398; EPAC1 agonist qHTS, biochemical assay; response scale: 100% = response to 6.5 mM cAMP; Potency, µM (series often up to 154 µM), most hits filed as activators; 0.073% of 360,000 active; AID 720707; also: nearly all actives have a fitted effect of over 60% in size
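Read-out is the fluorescence drop as BODIPY-GDP leaves Rap1B (480 nm excitation, 540 nm emission), recorded every 5 minutes over 30 minutes. Reactions held 100 nM EPAC1, 250 nM Rap1B–BODIPY-GDP and 50 uM GDP, with 6.5 mM cAMP setting full activation.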
USP2a block – USP2a (human) protease inhibition | 0.01% of 330,000 active | O75604 | USP2 core, Ub-CHOP2 coupled fluorogenic reporter, 485/531 | Potency, µM (doses to about 38.3 µM), actives largely listed as inhibitors | AID 463254
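USP2 core (10nM final) preincubated 30min RT with compound in 20mM Tris-HCl pH 8.0, 2mM CaCl2, 2mM beta-mercaptoethanol, 0.05% CHAPS; 25nM Ub-CHOP2 plus 25nM reporter substrate added, fluorescence (Ex485/Em531) read after 60min.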
EPAC2 ag – EPAC2 (human) agonism; Q8WZA2; EPAC2 activation, biochemical qHTS; response scale: 100% = 6.5 mM cAMP response; Potency, µM (series often up to 154 µM), hits mostly activators; 0.079% of 360,000 active; AID 720711; also: nearly all actives have a fitted effect of over 50% in size
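Fluorescence exchange assay: 100 nM EPAC2 with 250 nM RAP1B-BODIPY-GDP and 50 uM GDP; compounds tested as a concentration-titration series (qHTS). Loss of Rap1-bound BODIPY-GDP fluorescence read at 480/540 nm; data normalized to 6.5 mM cAMP.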
Of the large screens only hits and unclear results are named; the others gave an inactive call. In the library only some 0.44% were active in any assay of this set; here they are far more common. Calls follow the shape of the dose curve; as a rule, active = well fitted curve in the direction sought with a large enough effect; inconclusive = small, poorly fitted or top-dose-only effect, or another doubt; inactive = no such curve, though single readings can be large; an effect the other way counts as inactive or inconclusive.

O=c1oc2c(CN3CCCCC3)c(O)ccc2cc1-c1nc2ccccc2[nH]1	USP1 inh 28.2µM, USP2a block inconclusive
CCn1c(=O)cc(OCC(=O)N2CCN(c3ccccc3OC)CC2)c2ccccc21	none (no result: EPAC1 antag, EPAC2 antag, EPAC1 agonist, USP2a block, EPAC2 ag)
Cc1ccc2[nH]cc(/C=C/c3cc[n+](C)cc3)c2c1	USP1 inh 28.2µM, EPAC1 agonist 100µM, USP2a block inconclusive, EPAC2 ag inconclusive
N#CC(C(=O)NCc1ccco1)c1nc2ccccc2nc1N1CCOCC1 (stereo not given)	EPAC1 antag 79µM, EPAC2 antag inconclusive
Cc1ccc(N(C)S(=O)(=O)c2ccc(-c3coc(C)n3)cc2)cc1	none (no result: EPAC1 antag, EPAC2 antag, EPAC1 agonist, USP2a block, EPAC2 ag)
Cc1ccc(C)c(S(=O)(=O)Nc2ccc(C(=O)NCC(c3ccco3)N(C)C)cc2)c1 (stereo not given)	EPAC1 agonist 112µM
Cc1cc(NC(=O)CSc2nc3cc(Cl)ccc3s2)no1	none
O=C1OCC2OC(O)C(O)C(O)C2OC(=O)c2cc(O)c(O)c(O)c2-c2c(O)c(O)c3oc(=O)c4c(c(O)c(O)c5oc(=O)c2c3c54)-c2c1cc(O)c(O)c2O (stereo not given)	USP2a block 0.5µM (no result: EPAC1 antag, USP1 inh, EPAC2 antag, EPAC1 agonist, EPAC2 ag)
O=C1C(=O)c2c(ccc3ccccc23)-c2ccccc21	USP1 inh 4µM (no result: USP2a block)
Cc1cc(C)c2nc(C)cc(Nc3ccc(C(=O)NCCO)cc3)c2c1	EPAC2 antag 20µM
O=C(c1ccncc1)N1N=C2CCCCCC2C1(O)C(F)(F)F (stereo not given)	none
O=C(C1=NN(c2ccccc2)C2C(=O)N(c3cccc(Cl)c3)C(=O)C12)c1ccccc1 (stereo not given)	EPAC1 antag 50.1µM, USP1 inh inconclusive
Cn1c(C(=O)NCc2ccc(F)cc2)cc2c(=O)n(C)c3ccccc3c21	none (no result: EPAC1 antag, EPAC2 antag, EPAC1 agonist, USP2a block, EPAC2 ag)
Cc1ccc(C(=O)NNc2cc(N3CCCC3)nc(N3CCCC3)n2)cc1	USP1 inh 14.1µM
COC(=O)CCC(=O)OC1(C)C(=O)C2=CN(C3CC3)C(c3ccc(OC)cc3)=CC2=C(Br)C1=O (stereo not given)	USP1 inh 22µM, EPAC2 antag inconclusive (no result: USP2a block)
O=C(O)CN1C(=O)/C(=C/C=C/c2ccccc2)SC1=S	none
CCN(CC)c1nc2ccccc2nc1C(C#N)C(=O)NCCc1ccccc1 (stereo not given)	EPAC2 antag 32µM
COc1cc(C)c(/C=C/C(C)=C/C=C/C(C)=C/C(=O)O)c(C)c1C	EPAC1 antag inconclusive, EPAC2 antag 10µM (no result: USP2a block)
O=C1NC(c2cccc3ccccc23)Nc2ccccc21 (stereo not given)	USP1 inh inconclusive (no result: USP2a block)
COc1c(O)cc2c(c1O)C1OC(CO)C(O)C(O)C1OC2=O (stereo not given)	none
COc1ccc(-c2nc(-c3ccccn3)ncc2S(C)(=O)=O)cc1	none
Nc1cc2nsnc2cc1Br	EPAC1 antag inconclusive, USP1 inh 4.5µM, EPAC2 antag inconclusive
O=C(NCCc1ccc(Cl)cc1)C1CCN(S(=O)(=O)c2ccc3[nH]ccc3c2)CC1	none (no result: EPAC1 antag, EPAC2 antag, EPAC1 agonist, USP2a block, EPAC2 ag)
Cc1ccccc1CCNC(=O)c1ccc2c(c1)nc1n2CCC(C)C1 (stereo not given)	none (no result: EPAC1 antag, EPAC2 antag, EPAC1 agonist, USP2a block, EPAC2 ag)
COc1cccc(/C(O)=C/c2nc3ccc(C(=O)NCCc4ccc(Cl)cc4)cc3[nH]c2=O)c1	USP1 inh inconclusive, EPAC1 agonist inconclusive, EPAC2 ag 112µM
CC(C)N1CCc2c(sc(NC(=O)c3ccc(S(=O)(=O)N4CCc5ccccc54)cc3)c2C(N)=O)C1	EPAC1 antag inconclusive, EPAC2 antag 45µM
Cc1nc2ccccc2n2c(O)c(CC(=O)O)cc12	USP1 inh inconclusive, EPAC1 agonist inconclusive, EPAC2 ag 112µM
COC(=O)CCC(=O)OC1(C)C(=O)C2=CN(CC3CC3)C(c3ccc(OC)cc3)=CC2=C(Br)C1=O (stereo not given)	USP1 inh 32µM
Cc1cc(Cl)ccc1OCC(=O)Nc1c(C(=O)c2ccccc2)oc2ccccc12	none (no result: EPAC1 antag, EPAC2 antag, EPAC1 agonist, USP2a block, EPAC2 ag)
CCCn1c(=O)n(C)c(=O)c2c(SCC(=O)NCc3ccco3)nc(C3CC3)nc21	EPAC2 ag 10µM
CN1CCCc2cc(C=O)ccc21	none
COc1cc2c(cc1OC)C(c1ccc(Cl)cc1)N(c1cccc(C#N)c1)C(=O)C2 (stereo not given)	none (no result: EPAC1 antag, EPAC2 antag, EPAC1 agonist, USP2a block, EPAC2 ag)
CN(C)c1ccc(/C=C/c2nc3ccccc3c(=O)n2-c2ccc(C(=O)O)cc2)cc1	USP1 inh inconclusive, EPAC1 agonist 63.1µM, USP2a block inconclusive
Cc1ccc(S(=O)(=O)/N=C2/C=C(Sc3ncn[nH]3)C(=O)c3ccccc32)c(C)c1	none (no result: EPAC1 antag, USP1 inh, EPAC2 antag, EPAC1 agonist, EPAC2 ag)
COc1ccc(/C=C2\OC(=S)N(C)C2=O)cc1	none
O=C(O)C[C@@H]1C(=O)O[C@@H]2C(COC(=O)c3cc(O)c(O)c(O)c3)O[C@@H](OC(=O)c3cc(O)c(O)c(O)c3)[C@@H](OC(=O)c3cc(O)c(O)c4c3[C@H]1[C@H](O)C(=O)O4)[C@H]2OC(=O)c1cc(O)c(O)c(O)c1 (stereo not given in full)	USP2a block 0.891µM (no result: EPAC1 antag, USP1 inh, EPAC2 antag, EPAC1 agonist, EPAC2 ag)
COc1ccc(-c2cc(C(F)(F)F)nc(SCC(=O)N(C)Cc3ccccc3)n2)cc1	none (no result: EPAC1 antag, EPAC2 antag, EPAC1 agonist, USP2a block, EPAC2 ag)
CN1C(=O)/C(=C\c2ccc(N(C)C)cc2)OC1=S	USP1 inh inconclusive, EPAC1 agonist 89µM
Cc1ccc(C)c(S(=O)(=O)Nc2ccc(C(=O)NCC(c3ccco3)N3CCCCC3)cc2)c1 (stereo not given)	none
CCOCCCNc1nc2c(C)cccn2c(=O)c1/C=C1\SC(=S)N(CC(C)C)C1=O	USP1 inh inconclusive, EPAC2 ag 112µM
Nc1ccc(-c2c3ccc(=O)cc-3oc3cc(O)ccc23)c(C(=O)O)c1	USP1 inh 28µM, EPAC1 agonist 100µM, USP2a block inconclusive, EPAC2 ag 126µM

Bioassay records: PubChem, National Center for Advancing Translational Sciences (NCATS)
